Experimental data taken from PubChem BioAssay AID504773 (Broad Institute, 2011).
Entries with a potency or affinity are not part of this list. Active and inactive are the calls of the source.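 The calls were made as follows: active = polarization signal falls with dose and the fitted half-maximal concentration is at or below ten times the sample's top valid dose; inconclusive = flat curve at 30 to 70% inhibition, or poor fit; inactive = signal rises, flat within 30%, or potency beyond limit.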

Target: Golgi-associated PDZ and coiled-coil motif-containing protein (Homo sapiens) (UniProt Q9HD26)
Assay: CAL PDZ peptide-binding inhibitors, dose response, biochemical, fluorescence polarization, Cerulean-tagged CAL PDZ, cherry-picks (AID 504773);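 also: 0% = DMSO neutral wells and -100% = excess unlabeled competitor peptide wells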
Details: 1 h; series mostly up to 50 µM; activity change, negative = inhibition: at the top concentration

Activity change, negative = inhibition, inactive:
CCOC(=O)N1CCN(Cc2nc3c(c(=O)n(C)c(=O)n3C)n2Cc2cccc(C)c2)CC1 15.9%
CCOC(=O)c1ccc(NC(=S)N2CCCC(C(=O)N3CCCC3)C2)cc1 (configuration not stated) 26.2%
O=C(c1ccccc1Cl)N(Cc1ccc(Cl)c(Cl)c1)N1C(=O)CCCC1=O 18.9%
CN(C)c1ccc(P(=O)(OC2CCCCC2)C(O)c2cccnc2)cc1 (configuration not stated) -21.2%
Cc1ccc(CN(C(=O)c2ccco2)C(C(=O)NC2CCCC2)c2cccnc2)cc1 (configuration not stated) 20.8%
CN(Cc1nccn1C)C(=O)c1cc(COc2ccc3ncccc3c2)on1 16.5%
COc1cc(Br)c(C(=O)c2nccc3cc(OC)c(OC)cc23)cc1OC -27.4%
Cc1ccccc1S(=O)(=O)NC(=NCc1ccc(F)cc1)c1ccccc1 -1.95%
O=C(c1cc(Br)ccc1Cl)N1CCN(c2ccccn2)CC1 -19.3%
CCN1C(=O)CS/C1=N\S(=O)(=O)c1ccc(Cl)cc1 17%
COc1cc(NS(=O)(=O)c2ccc(NC(=S)Nc3ccccc3)cc2)nc(OC)n1 -0.366%
CCN(CC)Cc1c(O)ccc2c1O/C(=C\C=C\c1ccccc1)C2=O -6.76%
CCC1C(=O)NCCN1C(=O)CCc1nnc(CCc2ccc(OC)cc2)o1 (configuration not stated) 15.2%
CC(=O)Nc1cc(NC(C)=O)cc(C(=O)OCC(=O)Nc2ccc(S(=O)(=O)NC3=NCCCCC3)cc2)c1 19%
CCCSC1=N/C(=C\c2ccc([N+](=O)[O-])o2)C(=O)S1 9.22%
CCOc1ccc(S(=O)(=O)N2CCCCC2)c(C)c1C -5.43%
CC(c1ccccc1)N1CCN(C(=O)CCl)CC1 (configuration not stated) 24%
